A selection: hits, their analogues and other compounds. The true share with any hit is near 0.39%.
TRPV1 PAM: human TRPV1 potentiation; 0.02% of 320,000 active; Q8NER1; TRPV1-expressing cells, Fluo-8 calcium influx, capsaicin EC20 potentiation; potentiation, % at 8.33 µM; in the data active = potentiation above about 80%; inconclusive = between about 30% and that limit; also: 0% is about no effect
Target sequence (Q8NER1 whole entry, looked up): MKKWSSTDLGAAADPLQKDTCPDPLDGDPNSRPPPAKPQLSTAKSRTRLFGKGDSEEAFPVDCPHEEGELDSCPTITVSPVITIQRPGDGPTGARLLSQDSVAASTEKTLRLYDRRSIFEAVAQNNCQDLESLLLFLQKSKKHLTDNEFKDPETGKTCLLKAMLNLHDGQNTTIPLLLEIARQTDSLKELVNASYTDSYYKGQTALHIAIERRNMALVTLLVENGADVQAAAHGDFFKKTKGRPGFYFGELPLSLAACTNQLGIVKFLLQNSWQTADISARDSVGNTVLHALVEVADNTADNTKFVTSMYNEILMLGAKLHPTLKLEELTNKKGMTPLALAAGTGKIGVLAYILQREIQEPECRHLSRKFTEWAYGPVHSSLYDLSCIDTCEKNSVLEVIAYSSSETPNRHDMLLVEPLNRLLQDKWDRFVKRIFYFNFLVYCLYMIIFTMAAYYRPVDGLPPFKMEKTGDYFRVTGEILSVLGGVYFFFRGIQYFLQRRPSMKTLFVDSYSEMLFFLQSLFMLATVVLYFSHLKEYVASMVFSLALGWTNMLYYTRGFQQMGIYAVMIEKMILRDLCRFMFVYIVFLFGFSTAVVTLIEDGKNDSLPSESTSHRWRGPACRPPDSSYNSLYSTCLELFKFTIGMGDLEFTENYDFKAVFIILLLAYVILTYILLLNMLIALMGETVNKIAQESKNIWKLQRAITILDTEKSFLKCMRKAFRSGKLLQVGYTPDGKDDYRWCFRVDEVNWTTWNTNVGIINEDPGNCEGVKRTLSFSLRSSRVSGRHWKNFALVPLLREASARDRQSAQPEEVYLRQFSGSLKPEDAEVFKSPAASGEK
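Fluo-8 calcium influx in TRPV1-expressing cells, kinetic read (ex 480/em 520 nm). Compound added and read 3 min for agonist activity, followed by capsaicin at EC20 final and 2 min further read for enhancement.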
TRPV1 agonist: agonists of human vanilloid receptor 1 (TRPV1) | Q8NER1 | TRPV1-expressing cells, Fluo-8 calcium influx, agonist mode | activation, % at 8.33 µM | 0.19% of 320,000 active | AID 540275; in the data active = activation above about 80%; inconclusive = between about 30% and that limit; also: 0% is about no effect
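Cells expressing TRPV1 were dye-loaded with Fluo-8 and read kinetically: 10 s baseline, 3 min after compound (agonist portion), then 2 min after EC20 capsaicin (allosteric enhancer portion). Calcium-bound dye fluorescence at 480/520 nm.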
A-T KAP1 phos: potential ataxia-telangiectasia treatments restoring KAP-1 phosphorylation. F2112 A-T fibroblasts, KAP-1 phosphorylation AlphaLISA; neocarzinostatin DNA damage 30 min before lysis. Potency, µM (doses to about 57.5 µM), inactives show at the top dose activation, hits mostly activators. 0.19% of 320,000 active; also: potency is read from the fitted curve at half-maximal effect; % of control where 0% means no effect; nearly all actives have a fitted effect of over 45% in size
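ATM-like activity read as KAP-1 phosphorylation via AlphaLISA donor/acceptor antibody pairs after lysis and 6 hr at 25C. Cells were ATM-null patient fibroblasts (F2112, hTERT), dosed 60 min, then exposed to the DSB inducer NCS for 30 min.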
Anesthetic bind: binds horse apoferritin like a general anesthetic; apoferritin/1-aminoanthracene competitive binding, fluorescence; Potency, µM (titrated, usually from 77.5 µM), without a hit: at the highest dose activity change, negative = displacement, actives largely listed as inhibitors; 0.074% of 350,000 active; also: potency is read from the fitted curve at half-maximal effect; % is scaled to controls: 0 for no effect and ±100 for the full control effect; nearly all actives have a fitted effect of over 20% in size
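Apoferritin-based anesthetic binding model; compound displacement of fluorescent 1-AMA measured as endpoint fluorescence after 10 minutes at room temperature, scaled to free-ligand and complex controls.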
CBFb-RUNX1 inh: inhibitors of human CBF-beta and RUNX1 interaction; Q01196+Q13951; AlphaScreen CBFb-His/RUNX1-biotin binding, biochemical; Potency, µM (highest dose often 59.8 µM), for the others: at the top dose activity, negative = inhibition, hits mostly inhibitors; 230,000 tested, under 10 active; AID 1477; also: % of control where 0% means no effect
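CBFb-His/RUNX1-biotin, 30 nM each, preincubated 20 min RT; compound 15 min RT; Ni + streptavidin beads 50 ng each, 90 min RT; AlphaScreen read.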
* marks the source's active call; other numbers are inactive results; ? = inconclusive; / = no result shown; [ ] = remark or other dose. Unless noted, calls follow the shape of the dose curve; as a rule, active = well fitted curve in the direction sought with a large enough effect; inconclusive = small, poorly fitted or top-dose-only effect, or another doubt; inactive = no such curve, though single readings can be large; an effect the other way counts as inactive or inconclusive.

SMILES	TRPV1 PAM	TRPV1 agonist	A-T KAP1 phos	Anesthetic bind	CBFb-RUNX1 inh
CC[C@H](C)[C@H](NC(=O)[C@@H]1CCCN1C(=O)[C@H](Cc1cnc[nH]1)NC(=O)[C@@H](NC(=O)[C@H](Cc1ccc(O)cc1)NC(=O)[C@@H](NC(=O)[C@H](CCCN=C(N)N)NC(=O)CNC)C(C)C)[C@@H](C)CC)C(=O)O	/	/	/	1.3%	1.4%
CC1CCN(C(=O)CSc2nc3ccccc3c(=O)n2Cc2ccc3c(c2)OCO3)CC1	-2.9	81.9*	1.7%	-2.2%	-12.4%
NCCCCCCNc1nc2c(N)ncnc2n1[C@@H]1O[C@@H]2COP(=O)(O)O[C@H]2[C@H]1O	/	/	/	0.4%	-5.4%
CCC(=O)/C=C/C1C(C)=CCCC1(C)C (stereo not drawn)	/	/	/	/	-7.1%[21.7 µM]
Cc1ccc(C(=O)NCC(=O)OCC(=O)c2ccc3c(c2)OCCO3)cc1C	-3.7	17.9	8.8%	10µM*	0.2%
N#Cc1cc([N+](=O)[O-])ccc1NC(=O)COC(=O)C12CC3CC(CC(C3)C1)C2	-1.8	22.1	2.0%	35.5µM*	?
CC1CC(NC(=O)c2cc3c(=O)n4ccccc4nc3n2C)CC(C)(C)C1 (stereo not drawn)	11.6	-2.7	28.2µM*	35.6%	/
CC(C)C(=O)SCCCCCCC(=O)Nc1nc(-c2ccccc2)cs1	/	/	/	-10.7%	17.3%
CC1CCN(C(=O)Cn2c(=O)n(Cc3ccc4c(c3)OCO4)c(=O)c3ccccc32)CC1	6.7	8.5	4.2%	-0.3%	8.6%
Cc1nonc1OCCNc1ccc([N+](=O)[O-])cc1[N+](=O)[O-]	1.6	-1.3	-0.7%	-6.6%	-8.2%
Clc1ccc(/C=C\c2nccc3c2[nH]c2ccccc23)cc1	-2.8	?	?	-12.2%	?
CCC(=Nc1ccccc1)C1=C(O)CC(C)(C)CC1=O	105.3*	9.2	-2.3%	-3.3%	4.8%
CCCCc1ccc(NC(=O)Nc2cccnc2)cc1	6.2	85.0*	-1.8%	?	/
COCCNC(=O)COc1ccc(OCCNC[C@H](O)COc2ccccc2)cc1	/	/	/	-1.7%	12.6%
CCc1ccc(CNC(=O)Cn2nc(-c3ccc(Cl)cc3)ccc2=O)cc1	/	/	/	15.8µM*	/
Cc1nn(-c2ccccc2)nc1C(=O)NN	?	6.1	-0.7%	4.0%	18.7%
CC1(C)CCC[C@]2(C)[C@H]3CC(=O)O[C@]3(C)CC[C@@H]12	-7.2	10.7	1.3%	-3.2%	23.1%
COC(=O)N1C(/C=C/c2ccc3c(c2)OCO3)=Cc2ccccc2C1CC(C)=O (stereo not drawn)	/	/	/	/	3.7%[13.1 µM]
COc1ccc(C)cc1N(C(=O)c1snc(C(N)=O)c1N)C(C(=O)NC1CCCC1)c1ccc(F)cc1 (stereo not drawn)	10.1	99.2*	-2.2%	-16.1%	/
Cc1nn(Cc2ccccc2)c(C)c1/C=N/NC(=O)c1ccncc1	-5.8	2.9	-6.9%	2.3%	3.4%
Cc1cccc(NC(=O)c2nc[nH]c2C(=O)N[C@@H](C)C(=O)OC(C)(C)C)c1	-9.5	26.5	18.2%	17.8µM*	16.1%
COc1ccc(C(CNC(=O)C(Cc2ccccc2)NC(N)=O)N(C)C)cc1 (stereo not drawn)	-4.1	-5.7	0.891µM*	-2.0%	/
CN1C2CC(OC(=O)C(CO)c3ccccc3)C[C@@H]1[C@H]1OC21 (stereo partly drawn)	/	/	/	2.2%	10.6%
O=C(Cn1nc(-c2ccc(Cl)cc2)ccc1=O)NCCc1ccccc1	/	/	/	7.94µM*	/
CN1C(=O)N(C)C2=NNC=NC2(O)C1=O (stereo not drawn)	/	/	/	/	12.9%
SMILES	TRPV1 PAM	TRPV1 agonist	A-T KAP1 phos	Anesthetic bind	CBFb-RUNX1 inh
CCOC(=O)N1CCN(C(=O)Nc2ccc3nccnc3c2)CC1	22.9	-0.9	/	52.3%	5.1%
CC(C)C[C@H](NC(=O)c1[nH]cnc1C(=O)Nc1ccccc1)C(=O)OC(C)(C)C	0.7	?	31.6µM*	?	21.4%
CCC(C)Sc1ccc([C@H]2N[C@@](CC(C)C)(C(=O)OC)[C@H]3C(=O)N(CC)C(=O)[C@@H]23)cc1 (stereo partly drawn)	1.9	86.6*	14.5%	/	/
CSCC[C@H](NC(=O)[C@H](CO)NC(=O)[C@H](Cc1ccc(O)cc1)NC(=O)[C@@H](N)CO)C(=O)N[C@@H](CCC(=O)O)C(=O)N[C@@H](Cc1cnc[nH]1)C(=O)N[C@@H](Cc1ccccc1)C(=O)N[C@@H](CCCNC(=N)N)C(=O)N[C@@H](Cc1c[nH]c2ccccc12)C(=O)NCC(=O)N[C@@H](CCCCN)C(=O)N1CCC[C@H]1C(=O)N[C@H](C(=O)NCC(=O)N[C@@H](CCCCN)C(=O)N[C@@H](CCCCN)C(=O)N[C@@H](CCCNC(=N)N)C(=O)N[C@@H](CCCNC(=N)N)C(=O)N1CCC[C@H]1C(=O)N[C@H](C(=O)N[C@@H](CCCCN)C(=O)N[C@H](C(=O)N[C@@H](Cc1ccc(O)cc1)C(=O)N1CCC[C@H]1C(=O)O)C(C)C)C(C)C)C(C)C	/	/	/	-2.5%	7.1%
COc1cccc(/C=C2\SC(N3CCC(C)CC3)=NC2=O)c1OC	-15.8	93.0*	-2.2%	9.7%	/
CC[C@H](C)[C@H](NC(=O)CNC(=O)[C@H](CCCNC(=N)N)NC(=O)[C@H](CO)NC(=O)[C@H](C)NC(=O)[C@H](Cc1ccc(O)cc1)NC(=O)[C@H](Cc1c[nH]c2ccccc12)NC(=O)[C@H](C)NC(=O)[C@@H]1CCCN1C(=O)[C@H](CC(N)=O)NC(=O)[C@@H](NC(=O)[C@H](CC(=O)O)NC(=O)[C@@H]1CCCN1C(=O)[C@@H](N)[C@@H](C)O)[C@@H](C)CC)C(=O)N[C@@H](CCCNC(=N)N)C(=O)N1CCC[C@H]1C(=O)N[C@H](C(=O)NCC(=O)N[C@@H](CCCNC(=N)N)C(=O)N[C@@H](Cc1ccccc1)C(N)=O)C(C)C	/	/	/	-0.8%	16.7%
N=c1oc2c3c4c(cc2cc1C(=O)Nc1ccccc1)CCCN4CCC3	11.3	83.7*	15.8µM*	67.2%	?
OC[C@@H]1O[C@H](OC2[C@@H](O)[C@@H](O)[C@@H](O)O[C@@H]2CO)[C@H](O)[C@@H](O)[C@@H]1OC1O[C@H](CO)[C@@H](O)[C@H](O)[C@@H]1O (stereo partly drawn)	/	/	/	5.9%	-0.7%
Cc1cc(C)c2cc(C(=O)Nc3ccc(C)c(F)c3)[nH]c2c1	-8.1	?	3.3%	-11.0%	/
NCC(=O)N[C@@H](CCCN=C(N)N)C(=O)NCC(=O)N[C@@H](CC(=O)O)C(=O)N[C@@H](CO)C(=O)O	/	/	/	4.8%	12.6%
CCN1CCN(Cc2ccc(NC(=O)c3ccc(C)c(NC(=O)c4ccno4)c3)cc2C(F)(F)F)CC1	-15.8	0.2	-12.9%	4.0%	8.9%
O=C(Nc1ccccc1)C1C(c2ccccc2)C1(Cl)Cl (stereo not drawn)	-31.2	83.6*	-1.9%	-14.4%	/
Cc1nc2ccccc2c(=O)n1NC(=O)C1CCC(C(C)(C)C)CC1 (stereo not drawn)	3.4	81.6*	-1.8%	-6.4%	1.7%
CCCCc1nc(N2CCN(C(=O)c3ccco3)CC2)c(C#N)c2c1CCCC2	-26.7	86.4*	13.8%	-6.4%	/

Source: PubChem
